Reference: PubChem BioAssay (Tox21)
Records with an inconclusive call do not appear. The source made the active and inactive calls. Unless noted, the call rests on the fitted dose curve; in most records, active means well fitted curve in the direction sought with a large enough effect in the repeat runs; inconclusive means weak or mixed curves; inactive means no such curve, though single readings can be large; an effect the other way counts as inactive or inconclusive.

Columns and labels:
[1] = qHTS assay for small molecule agonists of the p53 signaling pathway (AID 651631; calls by dose curve; further: nearly all actives have a fitted effect of over 15% in size)
Method in brief: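 Agonist mode screen using a stably integrated beta-lactamase gene under p53 response elements in HCT-116 cells. Compound exposure lasts 16 h at 37 °C; fluorescence intensity is measured following 2 h FRET substrate loading.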

[2] = qHTS assay for small molecules that induce genotoxicity in human embryonic kidney cells expressing luciferase-tagged ATAD5 (AID 651632); further: nearly all actives have a fitted effect of over 15% in size
Method in brief: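 Test compounds were delivered by pin tool onto HEK293T reporter cells (2,000/well) expressing ATAD5 fused to luciferase. After 16 hr at 37C, 5% CO2, Amplite was added for 30 min at room temperature and luminescence was measured.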

[3] = qHTS assay for small molecule agonists of the p53 signaling pathway - cell viability (AID 651633; calls by dose curve;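 further: p53RE-bla HCT reporter cells with a stable beta-lactamase p53 reporter; series mostly up to about 83 µM; nearly all actives have a fitted effect of over 30% in size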)
Method in brief: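 p53RE-bla cells were treated with compound for 16 hours at 37 C. Cytotoxicity was then measured as CellTiter-Glo luminescence after 30 min at room temperature.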

[4] = qHTS assay for small molecules that induce genotoxicity in human embryonic kidney cells expressing luciferase-tagged ATAD5 - cell viability (AID 651634; calls by dose curve; further: nearly all actives have a fitted effect of over 25% in size)
Method in brief: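 Quantitative high-throughput format. HEK293T cells expressing ATAD5 fused to luciferase were plated at 2,000 cells/well and treated 15.5 hr with compound versus DMSO. Viability was determined by fluorescent live-cell protease substrate, 30 min at 37C.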

[5] = qHTS assay to test for compound auto fluorescence at 535 nm (green) in HepG2 cells (AID 720675)
[6] = qHTS assay to test for compound auto fluorescence at 460 nm (blue) in HEK293 cells (AID 720678)
Method in brief: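 After cell attachment (4-5 hr, 37C), compounds were pinned onto HEK293 monolayers in 10% dialyzed FBS medium. The blue channel (405/460 nm) was read following overnight culture. Equivalency was calculated against triamterene.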

[7] = qHTS assay to test for compound auto fluorescence at 590 nm (red) in HEK293 cells (AID 720679)
Method in brief: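 Plates of HEK293 cells (10% dialyzed FBS) are treated with 23 nL compound or DMSO vehicle after a 4-5 hr attachment period, incubated overnight at 37C, and read for red fluorescence at 540/590nm.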

[8] = qHTS assay to test for compound auto fluorescence at 535 nm (green) in HEK293 cells (AID 720680)
[9] = qHTS assay to test for compound auto fluorescence at 460 nm (blue) in HEK293 cell free culture (AID 720681)
Method in brief: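 Compounds were added to cell-free DMEM with 10% FBS and fluorescence read directly. The blue channel used 405 nm excitation and 460 nm emission, with triamterene as the reference fluorophore.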

[10] = qHTS assay to test for compound auto fluorescence at 590 nm (red) in HEK293 cell free culture (AID 720683)
Method in brief: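 Cell-free wells of DMEM with 10% FBS received compound, and intrinsic fluorescence was read at excitation/emission 540/590 nm. Values expressed as equivalence to Rose Bengal sodium.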

[11] = qHTS assay to test for compound auto fluorescence at 590 nm (red) in HepG2 cell free culture (AID 720684)
Method in brief: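 Rose Bengal sodium served as the reference for red signal. Test compounds were dispensed into serum-containing MEM (10% FBS) without cells, and plates were read at 540/590 nm.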

[12] = qHTS assay to test for compound auto fluorescence at 460 nm (blue) in HepG2 cell free culture (AID 720685)
Method in brief: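 Cell-free plates of MEM plus 10% FBS received 23 nL compound or DMSO vehicle; blue-channel (405/460 nm) intensity scored against triamterene as reference fluorophore.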

[13] = qHTS assay to test for compound auto fluorescence at 535 nm (green) in HepG2 cell free culture (AID 720686)
[14] = qHTS assay to test for compound auto fluorescence at 460 nm (blue) in HepG2 cells (AID 720687)
Method in brief: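 HepG2 cells in MEM with 10% FBS, attached overnight at 37 C, were exposed to compound or DMSO for 1 hr at 37 C, 5% CO2. Blue fluorescence was read at 405/460 nm, with triamterene as reference fluorophore.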

[15] = target: Glucocorticoid receptor (Homo sapiens) (UniProt P04150); assay: qHTS assay to identify small molecule agonists of the glucocorticoid receptor (GR) signaling pathway (AID 720691; active means well fitted activation curve with a large enough effect in the signal ratio in the repeat runs, not every such curve was filed as active; the % refers to the signal ratio)
Chain of Glucocorticoid receptor (Homo sapiens) (P04150 whole entry, looked up): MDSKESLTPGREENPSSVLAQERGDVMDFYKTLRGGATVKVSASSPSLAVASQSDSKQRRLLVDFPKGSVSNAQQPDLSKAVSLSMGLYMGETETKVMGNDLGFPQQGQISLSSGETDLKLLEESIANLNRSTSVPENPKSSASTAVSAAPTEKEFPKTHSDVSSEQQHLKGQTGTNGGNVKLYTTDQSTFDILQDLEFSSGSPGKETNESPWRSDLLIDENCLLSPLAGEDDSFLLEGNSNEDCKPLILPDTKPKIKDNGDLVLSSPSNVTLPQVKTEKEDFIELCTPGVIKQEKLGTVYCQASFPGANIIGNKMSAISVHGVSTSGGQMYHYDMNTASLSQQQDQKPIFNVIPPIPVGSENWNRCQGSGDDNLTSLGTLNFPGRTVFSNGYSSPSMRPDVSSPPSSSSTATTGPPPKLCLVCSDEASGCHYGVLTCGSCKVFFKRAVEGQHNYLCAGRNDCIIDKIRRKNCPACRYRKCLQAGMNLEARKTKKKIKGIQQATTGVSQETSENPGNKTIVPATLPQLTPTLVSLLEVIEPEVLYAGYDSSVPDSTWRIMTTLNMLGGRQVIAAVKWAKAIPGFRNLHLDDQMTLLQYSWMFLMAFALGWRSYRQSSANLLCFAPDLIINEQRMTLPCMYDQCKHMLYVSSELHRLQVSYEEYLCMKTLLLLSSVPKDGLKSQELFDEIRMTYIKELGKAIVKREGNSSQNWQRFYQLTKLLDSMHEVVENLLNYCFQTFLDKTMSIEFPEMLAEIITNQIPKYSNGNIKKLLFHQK
Method in brief: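 A HeLa cervical cancer line expressing GR and a glucocorticoid response element-driven beta-lactamase gene is treated with compounds for 18 h; LiveBLAzer B/G FRET substrate is then applied and fluorescence read.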

[16] = qHTS assay for small molecule disruptors of the mitochondrial membrane potential (AID 720635)
Method in brief: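 HepG2 cells exposed to compound 1 hr at 37C, then Mito-MPS dye 30 min. Ratio read of aggregate (540/590 nm) versus monomer (490/535 nm) fluorescence.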

[17] = qHTS assay to test for compound auto fluorescence at 590 nm (red) in HepG2 cells (AID 720674)
Method in brief: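 HepG2 cells, 2,000 per well in MEM with 10% FBS, attached overnight at 37 C, then got 23 nL compound or DMSO. After 1 hr at 37 C, 5% CO2, red fluorescence was read at 540/590 nm against Rose Bengal sodium as reference.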

[18] = qHTS assay to test for compound auto fluorescence at 535 nm (green) in HEK293 cell free culture (AID 720682)
Method in brief: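 No cells present: wells hold DMEM supplemented with 10% FBS, into which compound or vehicle is pinned. Green emission is then recorded (485 nm excitation, 535 nm emission) and scaled to fluorescein.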

[19] = target: Glucocorticoid receptor (Homo sapiens) (UniProt P04150); assay: qHTS assay to identify small molecule antagonists of the glucocorticoid receptor (GR) signaling pathway (AID 720692; active means well fitted inhibition curve with a large enough effect in the signal ratio in the repeat runs, not every such curve was filed as active; the % refers to the signal ratio)
Method in brief: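 GRE-bla HeLa line, dex-stimulated (5 nM final). Compound exposure 18 h, 37 C. Beta-lactamase FRET read after 2 h RT substrate.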

[20] = qHTS assay for small molecule disruptors of the mitochondrial membrane potential - cell viability (AID 720634; calls by dose curve;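 further: human HepG2 liver cancer cells; series mostly up to about 83 µM; nearly all actives have a fitted effect of over 20% in size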)
Method in brief: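 Same-well counter-screen: following the MMP dye addition, CellTiter-Glo was added to 1 hr compound-treated HepG2 cells and luminescence read after 30 min at room temperature.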

Measured: Potency

CC(C)[N+](=O)[O-]
inactive: [1] | [2] | [3] | [4] | [5] | [6] | [7] | [8] | [9] | [10] | [11] | [12] | [13] | [14] | [15]

O=C(O)c1ccc2[nH]cc(CCCCN3CC=C(c4ccccc4)CC3)c2c1
inactive: [1] | [2] | [3] | [4] | [16] | [17] | [5] | [6] | [7] | [8] | [9] | [18] | [10] | [11] | [12] | [13] | [14] | [15] | [19]

COc1cc2c(cc1OC)[C@@]13CCN4CC5=CCO[C@H]6CC(=O)N2[C@H]1[C@H]6[C@H]5C[C@H]43
inactive: [1] | [2] | [3] | [4] | [17] | [5] | [6] | [7] | [8] | [9] | [18] | [10] | [11] | [12] | [13] | [14]

OC(c1ccc(F)cc1)(c1cncnc1)c1ccccc1Cl (configuration not stated)
inactive: [1] | [2] | [3] | [4] | [16] | [17] | [5] | [6] | [7] | [8] | [9] | [18] | [10] | [11] | [12] | [13] | [14] | [15]

CCCCOC(=O)[C@@H](C)Oc1ccc(Oc2ccc(C#N)cc2F)cc1
inactive: [1] | [2] | [3] | [4] | [17] | [5] | [6] | [7] | [8] | [9] | [18] | [10] | [11] | [12] | [13] | [14]

CCOP(=S)(OCC)Oc1nc(Cl)n(C(C)C)n1
inactive: [1] | [2] | [3] | [4] | [16] | [5] | [6] | [7] | [8] | [18] | [11] | [12] | [13] | [14] | [15]

CS(=O)(=O)c1cc(C(F)(F)F)ccc1C(=O)c1cnoc1C1CC1
inactive: [1] | [2] | [3] | [4] | [16] | [17] | [5] | [6] | [7] | [8] | [9] | [18] | [10] | [11] | [12] | [13] | [14] | [19]

CC(C)(C)C(=O)C(Oc1ccc(Cl)cc1)n1cncn1 (configuration not stated)
inactive: [1] | [2] | [3] | [4] | [17] | [5] | [6] | [7] | [8] | [10] | [12] | [13] | [15]

CC(=O)[C@H]1CC[C@H]2[C@@H]3CC[C@H]4C[C@H](O)CC[C@]4(C)[C@H]3C(=O)C[C@]12C
inactive: [1] | [2] | [3] | [20] | [16] | [17] | [5] | [6] | [7] | [8] | [9] | [18] | [10] | [11] | [12] | [13] | [14]

CCCCc1c(C)nc(NCC)[nH]c1=O
inactive: [1] | [2] | [3] | [4] | [17] | [5] | [6] | [7] | [8] | [9] | [18] | [10] | [11] | [12] | [13] | [14] | [15]

CCOP(=S)(OCC)Oc1cc(-c2ccccc2)on1
inactive: [1] | [2] | [3] | [4] | [17] | [5] | [6] | [7] | [8] | [9] | [18] | [10] | [12] | [13] | [14] | [15] | [19]

OCCSCSCCO
inactive: [1] | [2] | [3] | [20] | [16] | [17] | [5] | [6] | [7] | [8] | [9] | [10] | [12] | [13] | [14]

N#CCCC#N
inactive: [1] | [2] | [3] | [4] | [17] | [5] | [6] | [7] | [8] | [9] | [18] | [10] | [11] | [12] | [13]

CCCCCCI
inactive: [1] | [2] | [3] | [20] | [16] | [17] | [5] | [6] | [7] | [8] | [9] | [18] | [10] | [11] | [12] | [13] | [14]

CC(COc1ccc(Oc2ccccc2)cc1)Oc1ccccn1 (configuration not stated)
inactive: [1] | [2] | [3] | [4] | [5] | [6] | [7] | [8] | [18] | [10] | [11] | [12] | [13] | [14]

O=[N+]([O-])c1ccc2c3c(cccc13)CC2
inactive: [1] | [2] | [3] | [4] | [17] | [5] | [6] | [7] | [8] | [18] | [10] | [11] | [12] | [13] | [14]
